This passage reports Potency results from PubChem BioAssay (NCATS).

Molecules are shown by their SMILES. Inconclusive results are not listed. The source made the active and inactive calls. Calls follow the shape of the dose curve; as a rule, active = well fitted inhibition curve with a large enough effect; inconclusive = small, poorly fitted or top-dose-only effect; inactive = flat fitted curve, though single readings scatter.

Common to all, as to experiment: qHTS profiling for inhibitors of Plasmodium falciparum proliferation (AID 504749); also: nearly all actives have a fitted effect of over 60% in size
Holding throughout (settings): P. falciparum in erythrocytes, SYBR Green DNA, 72 h; series mostly up to 28.7 µM
Background: Quantitative high-throughput screening tests each substance at several concentrations.

In one assay the test system is ATS95. Summed up:
(§1)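 Infected RBCs, 0.3% parasitemia/2.5% Hct final; cpd 72 h, 37 C, 5% CO2; lysis buffer with saponin/triton/SYBR Green I, o/n RT dark; FI 485/535; norm. to artemisinin (0.29 uM) and DMSO.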

The subject of another assay is C2A. The procedure, abridged:
as §1

Another assay relates to CP185. Summed up:
as §1

In a further assay the test system is CP191. Summed up: as §1
The subject of the next assay is CP192. The procedure, abridged:
as §1

Another assay relates to CP194. The procedure, abridged: as §1
Another assay relates to CP201. The procedure, abridged: as §1
The next assay has as its system CP203. The procedure, abridged:
as §1

In another assay the test system is CP211. Summed up:
as §1

A further assay relates to CP215. Summed up: as §1
A further assay concerns CP217. Summed up: as §1
Another assay deals with CP237. The procedure, abridged:
as §1

The subject of a further assay is CP238. The procedure, abridged:
as §1

A further assay has as its system CP247. The procedure, abridged: as §1
For another assay, the system named is CP250. Summed up: as §1
Another assay deals with CP252. The procedure, abridged: as §1
The test system of another assay is CP256. Summed up: as §1
The next assay deals with CP260. Summed up:
as §1

The next assay relates to CP262. The procedure, abridged: as §1
The next assay relates to CP265. The procedure, abridged:
as §1
Potency is read from the fitted curve at half-maximal effect.

For the molecule `CC(C)(COP(=O)(O)OP(=O)(O)OC[C@H]1O[C@@H](n2cnc3c(N)ncnc32)[C@H](O)[C@@H]1OP(=O)(O)O)C(O)C(=O)NCCC(=O)NCCS` (stereo not given in full), the Potency result in the assay with ATS95, in the assay with C2A, in the assay on CP185, with CP191, in the assay on CP192 and in the assay on CP194 was “inactive” throughout. Further, the Potency result in the assay with CP201, in the assay on CP203, in the assay on CP211, in the assay on CP215, in the assay on CP217 and in the assay on CP237 was “inactive” in each case. In addition, the Potency entry in the assay on CP238, with CP247, with CP250, in the assay on CP252, with CP256 and in the assay on CP260 was “inactive” in each case. Further, the Potency result in the assay with CP262 and in the assay with CP265 was “inactive” each time.
As to `O=C(OCc1ccccc1)c1ccc(O)cc1`, the Potency result in the assay on ATS95, in the assay on C2A, in the assay with CP185, in the assay with CP191, in the assay with CP192 and in the assay on CP194 was “inactive” each time. In addition, the Potency result in the assay on CP201, with CP203, in the assay with CP211, in the assay with CP215, in the assay with CP217 and in the assay on CP237 was “inactive” each time. In addition, the Potency entry with CP238, in the assay with CP247, in the assay with CP250, in the assay on CP252, with CP256 and with CP260 was “inactive” each time. In addition, the Potency entry in the assay on CP262 and in the assay on CP265 was “inactive” each time.
Turning to `NCC[C@H](O)C(=O)N[C@@H]1C[C@H](N)[C@@H](O[C@H]2O[C@H](CN)[C@@H](O)[C@H](O)[C@H]2O)[C@H](O)[C@H]1O[C@H]1O[C@H](CO)[C@@H](O)[C@H](N)[C@H]1O`, the Potency result in the assay on ATS95, in the assay with C2A, in the assay with CP185, in the assay on CP191, with CP192 and with CP194 was “inactive” in each case. The Potency entry in the assay with CP201, in the assay on CP203, in the assay with CP211, in the assay on CP215, in the assay on CP217 and with CP237 was “inactive” throughout. The Potency entry with CP238, in the assay on CP247, with CP250, in the assay on CP252, in the assay with CP256 and in the assay on CP260 was “inactive” in each case. For the same molecule, the Potency result in the assay on CP262 and in the assay with CP265 was “inactive” in each case.
`Nc1ncnc2c1ncn2CCOCP(=O)(O)O`: the Potency entry in the assay on ATS95, with C2A, in the assay with CP185, with CP191, in the assay on CP192 and in the assay on CP194 was “inactive” throughout. The Potency entry in the assay on CP201, in the assay on CP203, in the assay with CP211, with CP215, in the assay with CP217 and in the assay with CP237 was “inactive” each time. The Potency result in the assay with CP238, in the assay with CP247, with CP250, with CP252, with CP256 and in the assay with CP260 was “inactive” in each case. Also, the Potency entry in the assay with CP262 and in the assay on CP265 was “inactive” each time.
For `CO/N=C(/C(=O)N[C@@H]1C(=O)N2C(C(=O)O)=C(COC(N)=O)CS[C@H]12)c1ccco1`, the Potency entry with ATS95, in the assay on C2A, in the assay with CP185, in the assay with CP191, with CP192 and in the assay on CP194 was “inactive” each time. Besides, the Potency entry in the assay on CP201, with CP203, in the assay with CP211, in the assay on CP215, in the assay with CP217 and with CP237 was “inactive” in each case. The Potency entry in the assay with CP238, with CP247, in the assay with CP250, with CP252, in the assay with CP256 and in the assay with CP260 was “inactive” throughout. Moreover, the Potency result in the assay with CP262 and in the assay with CP265 was “inactive” each time.
Take `C=CCCCCCCCCC(=O)OC`: the Potency entry in the assay on ATS95, in the assay on C2A, in the assay on CP185, in the assay on CP191, in the assay on CP192 and in the assay with CP194 was “inactive” in each case. For the same molecule, the Potency entry in the assay on CP201, in the assay on CP203, in the assay with CP211, with CP215, in the assay with CP217 and in the assay on CP237 was “inactive” throughout. The Potency entry in the assay with CP238, with CP247, in the assay with CP250, in the assay on CP252, in the assay with CP256 and with CP260 was “inactive” throughout. Also, the Potency result in the assay with CP262 and with CP265 was “inactive” each time.
With `O=C1c2ccccc2CN2C(=O)c3ccccc3CN12`, the Potency result with ATS95, with C2A, with CP185, in the assay on CP191, in the assay with CP192 and with CP194 was “inactive” each time. In addition, the Potency entry in the assay on CP201, with CP203, in the assay with CP211, in the assay with CP215, in the assay with CP217 and in the assay on CP237 was “inactive” each time. In addition, the Potency entry with CP238, in the assay with CP247, with CP250, in the assay with CP252, in the assay with CP256 and in the assay with CP260 was “inactive” in each case. In addition, the Potency result with CP262 and in the assay on CP265 was “inactive” throughout.
Regarding `C[C@]12CC[C@@H]3c4ccc(OC(=O)c5ccccc5)cc4CC[C@H]3[C@@H]1CC[C@@H]2O`, the Potency entry in the assay on ATS95, in the assay on C2A, in the assay on CP185, in the assay with CP191, in the assay with CP192 and with CP194 was “inactive” in each case. The Potency result in the assay on CP201, with CP203, in the assay with CP211, in the assay with CP215, in the assay on CP217 and in the assay with CP238 was “inactive” throughout. For the same molecule, the Potency result with CP247, in the assay on CP250, in the assay on CP252, with CP256, in the assay with CP262 and in the assay on CP265 was “inactive” each time. Also, the Potency in the assay on CP237 was 4.47 µM (active); in the assay on CP260 it was 5.01 µM (active).
Turning to `CC(C)Cc1ccc([C@@H](C)C(=O)NS(C)(=O)=O)cc1`, the Potency result in the assay on ATS95, in the assay on C2A, in the assay with CP185, in the assay on CP191, in the assay on CP192 and with CP194 was “inactive” each time. Besides, the Potency entry with CP201, in the assay on CP203, in the assay on CP211, with CP215, in the assay on CP217 and in the assay on CP237 was “inactive” in each case. Moreover, the Potency entry in the assay on CP238, in the assay with CP247, in the assay with CP250, in the assay with CP252, in the assay with CP256 and in the assay on CP260 was “inactive” in each case. Besides, the Potency entry with CP262 and in the assay with CP265 was “inactive” each time.
In the case of `Cc1ccc(C(C)(C)c2ccc(C)cc2)cc1`, the Potency entry in the assay with ATS95, with C2A, in the assay on CP185, in the assay with CP191, with CP192 and with CP194 was “inactive” throughout. Also, the Potency result with CP201, with CP203, in the assay on CP211, with CP215, in the assay on CP217 and in the assay with CP237 was “inactive” throughout. Also, the Potency result in the assay with CP238, in the assay with CP247, in the assay with CP250, with CP252, in the assay with CP256 and in the assay on CP260 was “inactive” in each case. The Potency result with CP262 and in the assay with CP265 was “inactive” in each case.
As to `CCCCCCCCCCCCOCCCN`, the Potency result in the assay on ATS95, with C2A, in the assay with CP185, with CP191, in the assay with CP192 and in the assay with CP194 was “inactive” each time. Moreover, the Potency result in the assay on CP201, with CP203, with CP211, in the assay on CP215, with CP217 and in the assay with CP237 was “inactive” in each case. Also, the Potency result in the assay on CP238, in the assay on CP247, in the assay with CP250, with CP252, with CP256 and in the assay on CP260 was “inactive” throughout. For the same molecule, the Potency result with CP262 and in the assay with CP265 was “inactive” each time.
On to `CCN(CC)C(=O)c1cccnc1`, for which the Potency result in the assay with ATS95, in the assay with C2A, with CP185, in the assay on CP191, with CP192 and with CP194 was “inactive” in each case. Besides, the Potency entry in the assay on CP201, in the assay on CP203, in the assay on CP211, with CP215, in the assay with CP217 and in the assay on CP237 was “inactive” in each case. For the same molecule, the Potency result in the assay with CP238, in the assay with CP247, in the assay with CP250, in the assay with CP252, with CP256 and in the assay with CP260 was “inactive” in each case. Moreover, the Potency entry in the assay with CP262 and in the assay on CP265 was “inactive” each time.
